System: Plasmodium falciparum
Assay: GSK_TCMDC: Inhibition of Plasmodium falciparum Dd2 in whole red blood cells, using parasite LDH activity as an index of growth. Test compounds present at 2uM
Format: functional

Row | Structure (SMILES) | Inhibition [%]
1 | CC(=O)Nc1ccc(CN2Cc3ccc(NC(=O)Nc4ccc(Oc5ccccc5)cc4)cc3C2)s1 | 25
2 | CCCCCCN1CCCN(Cc2ccc(C(=O)Nc3ccc(C(C)(C)C)cc3)cc2)CC1.O=C(O)C(F)(F)F | 32
3 | CC[C@H](C)CNC(=O)c1ccnc(-c2ccc(CNC3Cc4ccccc4C3)cc2)c1.O=C(O)C(F)(F)F | 87
4 | CC(C)CCn1c(Sc2ccc(C#N)c([N+](=O)[O-])c2)nnc1-c1ccc(N(C)C)cc1 | 96
5 | CC(C)(C)OC(=O)N1CCN(c2ccccc2NC(=O)c2cccc(C(F)(F)F)c2Oc2ccc(F)cc2)CC1 | 9
6 | COc1ccccc1Cn1ccnc1SCC(=O)Nc1cc(C(F)(F)F)ccc1Cl | 97
7 | COc1ccc(C2C(C(=O)Nc3cc(OC)c(OC)c(OC)c3)c3cc(OC)c(OC)cc3C(=O)N2C)cc1 (stereo not given) | 100
8 | O=C(Cc1cccc2ccccc12)N1CCc2cc3nccc(N4CCN5CCC[C@H]5C4)c3cc21 | 99
9 | O=C(Nc1cccc(OC2CCN(Cc3ccsc3)CC2)c1)c1ccc(C(F)(F)F)cc1.O=C(O)C(F)(F)F | 5
10 | CO/C(=C\C=C\c1cc2cc(Cl)c(Cl)cc2[nH]1)C(=O)NCCCN1CCN(c2cccc(O)c2)CC1 | 100
11 | Cc1ccc2c(=O)cc(CCc3cccc(F)c3F)n(CC(=O)N(Cc3ccc(-c4ccc(C(F)(F)F)cc4)cc3)C3CCN(C)CC3)c2n1.O=C(O)C(O)C(O)C(=O)O | 76
12 | Cc1cc(N2CCN(C3CCCCC3)CC2)nc2cccc(O)c12 | 37
13 | COc1ccc(NC(=O)/C=C/c2ccc(-c3ccccc3)cc2)cc1N1CCN(C)CC1.O=C(O)C(=O)O | 46
14 | Oc1cc(NC[C@@H]2CCC[C@@H]2NCc2ccc(Cl)c(Cl)c2)nc2ccccc12 | 75
15 | Fc1ccc(COc2ccc(Nc3ncnc4ccc(I)cc34)cc2Cl)cc1 | 30
16 | NCc1ccc(-c2cccc(CNC3CCN(Cc4ccccc4)CC3)c2)cc1.O=C(O)C(F)(F)F | 50
17 | O=C(Nc1cccc(Cl)c1)N(CCCn1ccnc1)Cc1csc(-c2ccc(CNCc3ccccc3)cc2)n1.O=C(O)C(F)(F)F | 45
18 | CN(C)CC(O)C(c1ccccc1)c1cccc(Br)c1.Cl (stereo not given) | 9

Row | Structure (SMILES) | Inhibition [%]
19 | CCCCN1CC[C@@H](CCC(O)c2ccnc3ccc(OCCC(C)C)cc23)[C@@H](CC)C1.O=C(O)C(=O)O (stereo not given in full) | 90
20 | O=C(NCCCCN1CCC(c2ccc3c(c2OCc2ccncc2)CCCC3)CC1)c1ccc(NC(=O)c2ccc(Cl)cc2)cc1 | 99
21 | COc1ccc(CN2CCCC(N3CC4(OC3=O)c3ccccc3-c3ccccc34)C2)c(O)c1 (stereo not given) | 34
22 | O=C(Nc1nc2ccc(Cl)cc2s1)c1csnn1 | 99
23 | CCCCCCCC1CCN(C[C@H](O)c2ccnc3ccc(OC)cc23)CC1.O=C(O)C(=O)O | 81
24 | COc1ccc2nccc(NC(=O)C3CCC(NCc4ccc5c(c4)NC(=O)CS5)CC3)c2c1 (stereo not given) | 19
25 | N=C(N)c1ccc(NC(=O)c2cc(Sc3ccc(O)c(C(=O)Nc4ccc(C(=N)N)cc4)c3)ccc2O)cc1 | 87
26 | CN1CCN(CC(=O)Nc2ccc(-c3ccc(-c4nc5ccccc5[nH]4)s3)cc2)CC1 | 49
27 | Cc1cc(Cl)c(S(=O)(=O)NC2CCCC2)cc1OCC(=O)NC1CCCCC1 | 91
28 | CC(=O)N(C)c1cccc(C(=O)Nc2ccc(-c3cccc(-c4nc5cccc(C)c5[nH]4)c3)cc2)c1 | 68
29 | CCNc1cc(C(=O)N[C@@H](Cc2ccccc2)[C@H](O)CNCCCc2ccc(OC)cc2)cc(N2CCCC2=O)c1.O=C(O)C(F)(F)F | 96
30 | CCOC(=O)CN(c1ccc(Br)cc1OCCOc1cc(Br)ccc1N(CC(=O)OCC)C(C)C(=O)OCC)C(C)C(=O)OCC (stereo not given) | 6
31 | C[C@@H](CC1CCCCC1)OC(=O)N[C@H]1CCN(C#N)C1 | 83
32 | CN(CCN(C)CC(O)c1ccc(Cl)c(Cl)c1)CC(O)c1ccc(Cl)c(Cl)c1.Cl (stereo not given) | 73
33 | CC(C)c1sc(N2CCN(C)CC2)nc1C(=O)NCCc1ccc(Cl)c(Cl)c1.O=C(O)C(F)(F)F | 79
34 | CCC[C@@H]([C@@H](CC1CCCCC1)C(=O)N[C@H](C(=O)Nc1nccs1)[C@H](C)O)N(O)C=O | 75
35 | O=C(Nc1ccc(CN2CCN(S(=O)(=O)c3ccc(Cl)s3)CC2)cc1)c1cccs1.O=C(O)C(F)(F)F | 87

— ChEMBL document CHEMBL1157539, “Thousands of chemical starting points for antimalarial lead identification” (Nature, 2010)
